Compounds with a hit are over-represented: about 1.7% of the library has one in this group of screens.
Mtb hypoxia rep: reduces hypoxia-regulated biosensor signal in M. tuberculosis; 300,000 compounds, 0.1% hits; AID 1159583; M. tuberculosis hypoxia-regulated fluorescent reporter, fluorescence; fluorescence inhibition, % (concentration not given with the values); in the data active = fluorescence inhibition mostly above about 23%, no sharp cut-off; inactive = mostly below about 17%
Sa RN4220 lethal: S. aureus RN4220 growth inhibition; OD600, 16 h; inhibition, % (no concentration beside the values); 330,000 compounds, 0.33% hits; AID 1259311; in the data active = inhibition above about 85%;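 note: plate controls were untreated cells for no effect and reference antibiotic for full effect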
PfHsp40 yeast: compounds rescuing yeast from Plasmodium falciparum HSP40 toxicity; S. cerevisiae expressing PfHsp40, growth rescue, ATP luminescence; growth rescue, % at 12.5 µM; 340,000 compounds, 0.68% hits; AID 504582; in the data active = growth rescue above about 28%, passing the limit was not always enough;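 note: yeast W303a lacking pdr1 and pdr3 grown in galactose medium; growth measured after three days at 30 °C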
ugtP null kill: growth inhibition of S. aureus ugtP deletion strain. S. aureus RN4220 ugtP deletion, OD600 growth, 16 h. growth inhibition, % (test concentration not listed). 330,000 compounds, 0.54% hits; in the data active = growth inhibition above about 68%;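 note: plate controls were untreated wells for no effect and antibiotic for full effect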
BH1578 lux ind: induces V. cholerae light production without autoinducers. 350,000 compounds, 0.16% hits. V. cholerae BH1578 lux reporter, luminescence, 6 h. activation, % at 18.7 µM; in the data active = activation mostly above about 9.7%, no sharp cut-off
CCHFV vOTU inh: CCHFV vOTU protease inhibition | inhibition, % at 11.5 µM | Pep-AMC fluorescence | 370,000 compounds, 0.55% hits | AID 651958; in the data active = inhibition above about 30%; note: 0% = vehicle wells with enzyme and 100% = no enzyme wells
* = called active by the depositor; i = inactive; u = inconclusive; x = no result given; + = active, no number.

SMILES	Mtb hypoxia rep	Sa RN4220 lethal	PfHsp40 yeast	ugtP null kill	BH1578 lux ind	CCHFV vOTU inh
COc1ccc2nc(C)cc(NN=Cc3cccc(OC)c3O)c2c1	x	20.8	x	-7.8	x	x
O=C(/C=C/c1ccc([N+](=O)[O-])cc1)c1ccccc(=O)c1O	x	x	0.2	x	i	13.9
O=C(C1CC(=O)N(C2CCCCC2)C1)N1CCc2ccccc21 (stereo not given)	1.4	3.3	61.0*	-4.2	-0.3	6.9
CC1(C)SC2C(NC(=O)Cc3ccccc3)C(=O)N2C1C(=O)O (stereo not given)	3.7	100.4*	x	98.8*	x	x
CCCN1C(=O)SC(=Cc2ccc(N3CCOCC3)o2)C1=O	13.7	2.4	x	-2.7	x	x
COc1ccc(Cl)cc1NC(=O)C(C)OC(=O)Cn1cc(C(F)(F)F)ccc1=O (stereo not given)	26.5*	1.5	23.6	-1.6	i	4.5
COc1ccccc1-n1cnc2sc(C)c(C)c2c1=O	6.7	2.1	0.3	9.7	i	-1.1
CC(C)(C)n1nc(-c2ccc(Cl)cc2)c2c(N)ncnc21	1.5	-2.2	310.7*	3.8	3.4	-1.7
CC(C)(C)n1nc(-c2ccc(F)cc2)c2c(N)ncnc21	3.6	3.4	454.5*	32.7	x	0.0
CCOC(=O)CC1C(=O)NCCN1C(=O)c1ccc(F)cc1F (stereo not given)	7.3	2.4	-1.3	-3.3	i	4.3
CC(C)C[C@H](NC(=O)c1nc[nH]c1C(=O)NCC(=O)OCc1ccccc1)C(=O)OCc1ccccc1	x	x	-0.2	x	-0.7	26.8
Cc1ccc(C=CC(=O)Nc2ccc(O)c3c(=O)cc(-c4ccccc4Cl)oc23)cc1	4.9	3.2	x	-2.3	x	x
O=S(=O)(c1cccc(-c2nnc(SCc3nc4ccccc4s3)o2)c1)N1CCOCC1	10.2	6.1	46.1*	8.4	-6.2	6.1
CC(C)CC(=O)N1CCN(c2ccc([N+](=O)[O-])c(NCc3ccccc3)c2)CC1	x	-6.0	2.6	8.7	i	30.9*
CCCc1sc(N/N=C/c2ccccn2)nc1-c1ccc(F)cc1	x	x	37.8*	x	i	x
COc1cccc(C=Nn2c(-c3cc(C)[nH]n3)n[nH]c2=S)c1O	4.3	2.3	x	2.8	x	x
CC(=O)N1CCc2c(sc(NC(=O)c3ccc([N+](=O)[O-])o3)c2C#N)C1	40.1*	15.5	1.3	90.2*	-0.6	11.0
COc1ccccc1CC(=O)Nc1cccc(S(=O)(=O)N2CCOCC2)c1	2.0	4.5	94.1*	10.9	-0.7	-0.8
O=C(NN=Cc1ccc([N+](=O)[O-])o1)c1cn(-c2ccccc2)nc1-c1ccc(Cl)cc1	-11.2	99.3*	x	98.7*	x	x
O=C(Nc1nnc(-c2ccccc2)o1)c1cc(Cl)sc1Cl	x	x	2.1	x	-0.3	9.0
CCC(C)Sc1ccc(-c2nc3ccccn3c2NCc2ccccc2)cc1OC (stereo not given)	-19.4	3.0	88.9*	3.0	-0.4	x
Cc1ccc(CC(=O)O/N=C(\N)c2ccccn2)cc1	14.4	4.8	-1.4	7.4	0.3	-2.2
O=C1C=C(c2cccc(Cl)c2O)CC(c2ccc3c(c2)OCO3)C1 (stereo not given)	20.2	8.6	x	10.3	x	x
CC(=NNC(=O)c1cccnc1)C1=C(O)CC(C)(C)CC1=O	-0.8	7.5	x	15.1	x	x
O=C(c1ccc([N+](=O)[O-])c(CS(=O)(=O)c2ccc(Cl)cc2)c1)N1CCCC1	5.4	4.3	40.8*	3.7	-0.5	0.8
SMILES	Mtb hypoxia rep	Sa RN4220 lethal	PfHsp40 yeast	ugtP null kill	BH1578 lux ind	CCHFV vOTU inh
CCC(CC)NC(=O)c1ccc2c(c1)OCCO2	1.6	4.6	0.0	0.2	25.0*	-6.3
CCCCC(=O)NC(=S)Nc1cc([N+](=O)[O-])ccc1OC	9.9	81.5	u	+	-0.3	2.3
CCCCNCCCOc1ccc(C)cc1Br	10.2	-1.0	-2.0	-4.3	-0.9	-0.1
CCCC1C(=NO)CC(c2ccccc2)NC1c1ccccc1 (stereo not given)	9.6	1.1	x	0.2	x	x
O=C(c1ccc(CS(=O)Cc2ccc(Cl)cc2)o1)N1CCN(c2ccc(F)cc2)CC1 (stereo not given)	6.6	-3.8	-0.5	90.0*	-2.1	24.5
O=C(O)C(Cc1ccccc1)N1C(=O)c2ccccc2C1=O (stereo not given)	10.9	4.0	-0.9	-6.7	i	-5.1
CN(C)c1ccc(S(=O)(=O)N2CCCCC2)cc1NC(=O)CCNC(=O)c1ccccc1Cl	23.5*	3.7	0.4	1.2	0.3	-13.3
N/C(=N\OC(=O)c1ccc2ccccc2c1)c1ccccc1Cl	2.0	-1.3	87.3*	-9.5	1.0	-1.3
CC12CN3CC(C)(CN(C1)C3c1ccccc1F)C2 (stereo not given)	-0.2	0.7	60.9*	3.7	0.5	-16.4
COc1cccc2c1C(=O)c1c(O)c3c(c(O)c1C2=O)CC(O)(C(C)=O)CC3OC1CC(N(C)C)C(O)C(C)O1 (stereo not given)	x	x	400.8*	x	16.7	-10.1
O=C(NN=Cc1ccc([N+](=O)[O-])o1)C1CCCC1	-14.9	19.9	x	7.8	x	x
CCCCCCCn1c(=O)c(C(=O)OC)c(N)c2ccccc21	1.4	2.3	245.0*	-15.5	-0.6	18.5
CCC1SC(=NN=Cc2ccco2)N(Cc2ccccc2C)C1=O (stereo not given)	4.4	0.6	x	28.3	x	x
CCOC(=O)CC1c2ccccc2S(=O)(=O)N1C1CC1 (stereo not given)	2.6	-2.4	x	-13.1	x	x
FC(F)(F)c1cc(C(F)(F)F)c2ccc(N3CCN(c4ccc(Cl)cc4)CC3)nc2n1	12.6	40.6	-0.6	48.4	i	3.4
COc1ccc(C=NNC(=O)c2cccc(C(F)(F)F)c2)cc1	2.5	3.0	x	0.7	x	x
CC(C)CNC(=O)C(=O)NN=Cc1cccs1	-1.5	0.4	x	0.8	x	x
CCOc1ccc2cc(S(=O)(=O)N3CCOCC3)ccc2c1	x	1.2	0.0	4.2	73.8*	6.0
CCOc1ccc2[nH]c(=O)c(CN(Cc3nnnn3Cc3ccco3)C3CCCCC3)cc2c1	x	1.8	-0.5	-5.0	0.7	2.0
O=C(Nc1nnc(-c2ccc(Cl)cc2)o1)Nc1ccccc1Cl	2.3	67.7	-0.2	0.0	-3.2	-9.1
O=C(c1ccc(CS(=O)Cc2ccc(Cl)cc2)o1)N1CCN(c2cccc(Cl)c2)CC1 (stereo not given)	0.2	-7.7	3.6	92.7*	-0.3	7.1
COc1ccc(Cn2ccc(=O)c(Cc3c(Cl)cccc3Cl)c2C)cc1	3.3	98.1*	1.6	97.9*	-0.7	6.2
CC(C)(C)OC(=O)NC(CCCCNC(=O)OCc1ccccc1)c1nnc(C(CCCCNC(=O)OCc2ccccc2)NC(=O)OC(C)(C)C)o1 (stereo not given)	10.1	2.7	x	4.2	x	x
O=C(Nc1nnc(-c2ccc(Cl)cc2)o1)c1nc2ccccc2s1	6.3	100.3*	-1.6	98.8*	-0.3	2.1
CCCC=NNc1nc2ccccc2s1	-3.2	2.0	x	-5.6	x	x

High-throughput results as filed in PubChem BioAssay.
